# The list is not random: actives were taken first. Their share in the collection is about 6.8%.
# NADH coupling: blocks coupling enzymes of NAD/NADH assays. coupled PK/LDH NADH assays, four targets. IC50, µM (highest dose often 10 µM), inactives show at the top dose inhibition. 0.02% of 65,000 active;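 active = single-dose screening hits from any of four coupled enzyme assays that gave an IC50 when retested across doses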;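 note: the DPM-DC format reads NADH fluorescence rather than 340 nm absorbance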
# Spn DPM-DC inh: blocks S. pneumoniae diphosphomevalonate decarboxylase | purified DPM-DC, PK/LDH coupled NADH fluorescence | calls only at 10 µM | 0.49% of 65,000 active | AID 556;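 active = the 320 compounds with the highest percent inhibition in the single-dose primary screen, excluding strongly autofluorescent ones, cut at about 32% in these data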;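 note: kinetic rate of NADH fluorescence loss reporting ADP formed by the decarboxylase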
# Spn MK inh: inhibitors of Streptococcus pneumoniae mevalonate kinase; purified MK, PK/LDH-coupled NADH absorbance 340 nm; AID 555; inhibition, % at 10 µM; 0.48% of 65,000 active;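 active = ranked among the strongest by inhibition in the single 10 µM screen, a fixed top-ranked set picked for dose follow-up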
# Autofluor 339: intrinsic fluorescence of library compounds, ex339/em460 – biochemical, MLSMR library, data from DPM-DC assay, artefact control, profiling panel. compound autofluorescence, ex339/em460 nm, NADH buffer; hits give high values; 1 = no-compound wells, NADH background. fluorescence fold increase at 10 µM. 5.5% of 65,000 active. AID 709;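 active = at 10 µM, mean starting fluorescence two-fold or more over control wells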;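 note: signal is the first read of a kinetic run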
# Spn PMK inh: inhibitors of Streptococcus pneumoniae phosphomevalonate kinase. purified PMK, PK/LDH-coupled NADH absorbance 340 nm. AID 539. 0.49% of 65,000 active. inhibition, % at 10 µM;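 active = top-ranked compounds by inhibition in the single 10 µM screen, taking a fixed number of the strongest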;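 note: 0% = full reaction with DMSO carrier and 100% = background rate without enzyme reaction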
# A340 absorber: compounds absorbing at 340 nm. compound absorbance at 340 nm, fold over control. AID 708. 65,000 tested, under 10 active. fold change at 10 µM;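 active = at 10 µM dose, initial 340 nm absorbance at least 2 fold that of control wells; inactive = change under 2 fold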;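 note: initial absorbance extrapolated from kinetic A340 decline of NADH oxidation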
# * = called active by the depositor; i = inactive; / = not tested or not shown; + = active, no number; [ ] = remark or other dose.
SMILES,NADH coupling,Spn DPM-DC inh,Spn MK inh,Autofluor 339,Spn PMK inh,A340 absorber
CC1CC2(O)c3nonc3CCC2N1O (centres undefined),4.0%,i,2.0,1.1,9.0,0.99
COc1ccc(CN2CCN(C(=O)Cc3ccccc3)CC2)c(OC)c1,7.0%,i,52.0*,1.02,0.0,1.03
Cn1cc(C(=O)N2CCC3(CC2)OCCO3)c2c3ccccc3n(C)c2c1=O,11.0%,i,1.0,3.37*,9.0,1.07
Cc1nc2cc(-c3cccc(F)c3)nn2c(C)c1CCC(=O)N1CCC2(CC1)OCCO2,5.0%,i,6.0,2.26*,7.0,1.03
CN(C)[C@@H]1C(=O)C(C(N)=O)=C(O)[C@@]2(O)C(=O)C3=C(O)c4c(O)cccc4[C@@](C)(O)[C@H]3[C@H](O)[C@@H]12,125µM*[fluoresces],+[fluoresces],9.0,1.99,4.0,1.01
CC1CCC(C(=O)NC(C(=O)N2CCC3(CC2)OCCO3)C(C)C)CC1 (centres undefined),2.0%,i,2.0,1.01,11.0,0.97
CCOc1ccc(-c2cc(C(=O)N3CCC4(CC3)OCCO4)c3ccccc3n2)cc1,5.0%,/,0.0,5.25*,9.0,1.05
CCCn1nc2ccccc2c1P(=O)(N1CCOCC1)N1CCOCC1,5.0%,i,2.0,1.12,14.0,0.98
NCC(CC(=O)O)c1ccc(Cl)cc1 (centres undefined),6.0%,i,3.0,1.04,14.0,0.97
NCC1(CC(=O)O)CCCCC1,1.0%,i,1.0,1,1.0,0.97
COc1ccccc1N1CCN(Cc2cccc(OC)c2O)CC1,2.0%,i,0.0,1.03,2.0,1.01
CCCCn1c(=O)c(C(=O)Nc2nc3ccccc3[nH]2)c(O)c2ccccc21,10.0%,i,14.0,1.68,9.0,1.05
CP(C)(=O)CCC(=O)O,3.0%,i,6.0,1.04,17.0,0.99
O=C(c1ccc2nc(-c3ccco3)c(-c3ccco3)nc2c1)N1CCC2(CC1)OCCO2,5.0%,i,12.0,1.84,9.0,1
CCOCCCNC(=O)CN1C2CCC1CC(O)(c1ccc(OC)cc1)C2 (centres undefined),4.0%,i,4.0,1.12,9.0,1
COCCOC(=O)C1=C(N)Oc2c(c(=O)oc3ccccc23)[C@@]12C(=O)Nc1ccccc12,3.0%,i,8.0,1.03,0.0,1.04
CC(C)Cn1cc(C(=O)N2CCC3(CC2)OCCO3)c2c3ccccc3n(C)c2c1=O,11.0%,/,8.0,4.29*,14.0,1.03
Cc1nc2c(-c3ccccc3)c(C)nn2c(C)c1CCC(=O)N1CCC2(CC1)OCCO2,7.0%,i,8.0,1.16,13.0,1.05
O=C(CSc1ccccc1)N1CCC2(CC1)OCCO2,8.0%,i,9.0,1.04,10.0,1.02
CCCCCn1c(N)c(C(=O)NCCN2CCOCC2)c2nc3ccccc3nc21,6.0%,/,4.0,2.12*,7.0,1.05
O=C(c1ccc2nc3ccc(Cl)cc3c(=O)n2c1)N1CCC2(CC1)OCCO2,3.0%,/,0.0,3.31*,7.0,1.06
Cc1nc2c(c(C)nn2-c2ccccc2)c(C)c1CCC(=O)N1CCC2(CC1)OCCO2,4.0%,i,0.0,3.64*,11.0,0.98
O=C(O)C1CN2CCC1CC2 (centres undefined),7.0%,i,9.0,1.06,11.0,1.03
CC12CCCCC1=[N+]([O-])CN2O (centres undefined),2.0%,i,1.0,1.05,0.0,1.01
N=C1C(c2ccccc2)=C(O)CN1Cc1ccco1,3.0%,i,0.0,1.03,8.0,1
CCCCCCn1c(N)c(C(=O)NCCN2CCOCC2)c2nc3ccccc3nc21,8.0%,/,12.0,3.93*,4.0,0.99
Cn1c2ccccc2c2c(C(=O)N3CCC4(CC3)OCCO4)cn(C3CCCCC3)c(=O)c21,10.0%,/,1.0,2.12*,19.0,1.06

# Screening data deposited in PubChem by SRMLSC.
